Compound activity from PubChem.
Cruzain inh Det: qHTS Assay for Promiscuous and Specific Inhibitors of Cruzain (with detergent); 200,000 compounds, 0.43% hits; Potency, µM, hits mostly inhibitors; AID 1478, 2009; purified cruzain, Z-FR-AMC fluorescence, 0.01% Triton; also: nearly all actives have a fitted effect of over 40% in size
Target sequence (P25779 123-467 limits assumed): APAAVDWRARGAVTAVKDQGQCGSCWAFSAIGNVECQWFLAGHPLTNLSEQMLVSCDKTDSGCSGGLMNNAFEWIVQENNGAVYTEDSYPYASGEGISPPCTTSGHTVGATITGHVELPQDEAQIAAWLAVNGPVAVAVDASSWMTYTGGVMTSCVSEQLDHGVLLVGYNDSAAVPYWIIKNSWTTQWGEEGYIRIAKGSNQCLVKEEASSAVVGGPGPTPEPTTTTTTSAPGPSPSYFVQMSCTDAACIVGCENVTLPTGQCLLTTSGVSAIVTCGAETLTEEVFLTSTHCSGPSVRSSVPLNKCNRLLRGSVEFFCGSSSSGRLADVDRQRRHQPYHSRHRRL
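Enzyme 1.5 nM, Z-FR-AMC 2 uM, NaOAc 100 mM pH 5.5, DTT 5 mM, Triton X-100 0.01%; 15 min RT compound preincubation; kinetic ex360/em450, 60 s delta.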
Cruzain inh noDet: qHTS Assay for Promiscuous and Specific Inhibitors of Cruzain (without detergent) | 200,000 compounds, 2.3% hits | Potency, µM, actives largely listed as inhibitors | Cruzipain (Trypanosoma cruzi), P25779 | purified cruzain, Z-FR-AMC fluorescence, no detergent; also: nearly all actives have a fitted effect of over 40% in size
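Purified cruzain at 1.5 nM, pre-incubated 15 min with compound at room temperature in 100 mM sodium acetate pH 5.5, 5 mM DTT, 0.00005% Triton X-100. Reaction started with 2 uM Z-FR-AMC; AMC fluorescence increase over 60 s gives rate.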
Of the large screens only hits and unclear results are named; the others gave an inactive call. Sampled rows, rich in hits. Any-hit rate of the full collection: about 2.6%. Calls follow the shape of the dose curve; as a rule, active = well fitted curve in the direction sought with a large enough effect; inconclusive = small, poorly fitted or top-dose-only effect, or another doubt; inactive = no such curve, though single readings can be large; an effect the other way counts as inactive or inconclusive.

CC1CCN(S(=O)(=O)c2ccc3nc(Nc4ccc(C#N)cc4)ccc3c2)CC1	Cruzain inh noDet 32µM
COc1ccc(-c2c(C)nn3c(N4CCN(c5ccccc5)CC4)cc(C)nc23)cc1OC	none
Cc1ccc(NS(=O)(=O)c2ccc3[nH]c4c(c3c2)CCCCCC4)cc1	none
O=C(Cn1c(=O)n(CCc2c[nH]c3ccccc23)c(=O)c2cccnc21)Nc1ccccc1F	Cruzain inh noDet inconclusive
CCOC(=O)c1c(C)oc2nc(C)nc(NCCCN3CCN(c4ccc(F)cc4)CC3)c12	none
Cn1c(C(=O)NCCN2CCc3ccccc3C2)cc2c(=O)n(C)c3ccccc3c21	Cruzain inh Det 25µM, Cruzain inh noDet inconclusive
CCCCCCCCCCCCCC(=O)N[C@H](C)[C@@H](O)c1ccccc1	none
COc1ccccc1CNC(=O)CSc1ncc(S(=O)(=O)c2ccc(C)c(Cl)c2)c(=O)[nH]1	Cruzain inh noDet inconclusive
COc1cccc(CNC(=O)C(=O)NCC(c2ccco2)S(=O)(=O)c2ccccc2)c1 (stereo not drawn)	none
CCn1cc(/C=C2\SC(=O)N(CC(=O)Nc3ccc4c(c3)OCO4)C2=O)c2ccccc21	Cruzain inh noDet 3.16µM
O=C1C2C(c3ccccc3)(C(=O)N1c1ccc(Cl)cc1)C2(c1ccccc1)c1ccccc1 (stereo not drawn)	Cruzain inh noDet 25µM
COc1cc(/C=N/NC(N)=O)ccc1OCC(=O)Nc1ccc(C)c(C)c1	none
CCc1cccc(NC(=O)CSc2ncc3c(n2)-c2ccc(Cl)cc2N(Cc2ccccc2)S3(=O)=O)c1	none
C=C(Cl)CSC(=S)N(CC)CC	none
O=C(C1CC1)N1CCc2cc(Br)cc(S(=O)(=O)Nc3ccc(C(F)(F)F)cc3)c21	none
O=C(COc1ccc2ccccc2c1)Nc1cccc(C(=O)Nc2ccccc2C(=O)O)c1	Cruzain inh Det 32µM, Cruzain inh noDet inconclusive
Cc1ccc(Cn2c(CNS(=O)(=O)c3ccc(Cl)s3)nc3cccnc32)cc1	none
CCOC(=O)N1CCN(C(=O)c2ccc3c(c2)N(Cc2ccccc2F)C(=O)c2ccccc2S3(=O)=O)CC1	none
O=C(/C=C/c1cccs1)Nc1ccc(N2CCOCC2)c(S(=O)(=O)Nc2ccccc2Cl)c1	Cruzain inh noDet 25µM
CCCSC1=C(C#N)C(c2cccs2)C(C(=O)Nc2ccccc2)=C(C)N1 (stereo not drawn)	Cruzain inh noDet 25µM
CCNC(=S)N/N=C/c1ccc(OCCOc2ccccc2C)cc1	Cruzain inh noDet 16µM
CCc1ccc(CN(Cc2ccco2)C(=O)c2ccc(OC)cc2)cc1	none
O=C(NC1CCCCC1)c1cc(Nc2cccc(C(F)(F)F)c2)nc2ccccc12	none
CCn1nnc(NC(=O)c2cccc(-c3cc4ccccc4oc3=O)c2)n1	none
CC1=C(C(=O)Nc2ccccc2)C(c2cc(Br)ccc2F)n2ncc(C(=O)Nc3ccccc3)c2N1 (stereo not drawn)	Cruzain inh noDet 20µM
CN(C)c1ccc(-c2nnn(CC(=O)Nc3ccccc3N3CCOCC3)n2)cc1	none
Cn1cccc1/C=C1\C(=O)NC(=O)N(CCC2=CCCCC2)C1=O	Cruzain inh noDet 20µM
CN1C(=O)/C(=C/c2ccc3c(c2)OCO3)N=C1c1ccccc1	none
Cc1cc(C)c2nc(N3CCCC(C(=O)NCc4ccccc4F)C3)sc2c1 (stereo not drawn)	none
COc1ccc(Nc2oc(COc3ccc(OC)cc3)nc2C#N)cc1	none
CSCC[C@H](NC(=O)OC(C)(C)C)c1nnc(SCc2ccccc2)o1	none
O=C(NCCN1CCN(c2cccc(Cl)c2)CC1)C1COc2ccccc2C1 (stereo not drawn)	none
CC(=O)c1ccc(NC(=O)C2=CC(c3ccc(C)cc3)=NS(=O)(=O)N2C)cc1	Cruzain inh noDet inconclusive
CCCOc1ccc(C2c3c(-c4ccccc4O)n[nH]c3C(=O)N2CCc2ccccc2)cc1OCC (stereo not drawn)	Cruzain inh noDet 12.6µM
Cc1ccccc1CNC(=O)C(=O)NCC(c1cccs1)S(=O)(=O)c1ccc(Cl)cc1 (stereo not drawn)	none
CC(C)NC(=S)N/N=C/c1sc(N2CCCCC2)nc1-c1cccs1	Cruzain inh noDet 32µM
COc1cccc(Cn2c(=O)n(-c3cc(C)cc(C)c3)c(=O)c3oc4ccccc4c32)c1	none
Cc1cccc(C2=NN(c3ccc(Br)cc3)[C@@H](C(=O)N3CCOC3=O)[C@@H]2c2ccc(F)cc2)c1	Cruzain inh noDet 17.8µM
COc1cccc(OC)c1C(=O)Nc1nc2c(s1)CCc1ccccc1-2	none
O=C(Nc1nc2ccc(SC(F)F)cc2s1)c1ccc(NS(=O)(=O)c2ccc(F)c(F)c2)cc1	Cruzain inh noDet 31.6µM
O=C1c2ccccc2C(=O)N1c1ccc(Cl)cc1	Cruzain inh Det inconclusive
COc1ccc(C2c3c(n(C)c4ccccc34)C(=O)N2CC(=O)Nc2cccc(Cl)c2)cc1 (stereo not drawn)	Cruzain inh noDet inconclusive
Cc1ccc(C(=O)NCC(c2ccc3c(c2)OCO3)N2CCOCC2)cc1 (stereo not drawn)	none
